Activity calls are given as the source filed them.

Assay [1] can be described thus: small molecules captured by biotinylated probe aFSTL3 – biochemical, small-molecule microarray, fluorescence 635/667, stem cell growth factor project, primary screen (AID 1064).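 Also: measures binding of the biotinylated anti-FSTL3 antibody to printed compounds.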 The conditions noted are these: higher = more signal.
Assay [2] is described as follows: binders from COS7 lysate, DM2A8 probe, primary screen, torsin A project, cell lysate, small-molecule microarray, fluorescence 635/667 (AID 1065). As to conditions: higher = more signal, COS7 lysate expressing mutant human TOR1A.
The nature of assay [3]: small molecules captured by biotinylated probe aFGF2 – biochemical, small-molecule microarray, fluorescence 635/667, stem cell growth factor project, primary screen (AID 1067).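 Also: measures binding of biotinylated aFGF2 protein to printed compounds on slides; z-score merges feature fluorescence and signal-to-noise across triplicate slides.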 As to conditions: higher = more signal.
Assay [4] can be described thus: small molecules captured by biotinylated probe aFGF10 – biochemical, small-molecule microarray, fluorescence 635/667, stem cell growth factor project, primary screen (AID 1071).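 Also: score merges 667 nm spot intensity and signal to noise from triplicate slides.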 The conditions noted are these: higher = more signal.
Assay [5] deals with Neurogenic locus notch homolog protein 2 (Homo sapiens) (UniProt Q04721). Briefly: small molecules binding Notch2 protein – biochemical, small-molecule microarray, 635 nm fluorescence, stem cell growth factors, primary screen (AID 1073). As to conditions: higher = more signal.
Assay [6] has as its target Pro-neuregulin-1, membrane-bound isoform (Homo sapiens) (UniProt Q02297). The experiment in a line: small molecules binding neuregulin-1 protein – biochemical, small-molecule microarray, fluorescence 635/667, psychiatric disease protein project, primary screen (AID 1075).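 Also: score combines 667 nm spot fluorescence with signal to noise.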 As to conditions: NRG1 binding, 635 nm fluorescence, higher = more signal.
The test system of assay [7] is Neuregulin-1 EGF-like domain. The experiment in a line: small molecules binding NRG1 EGF domain – biochemical, small-molecule microarray, 635 nm fluorescence, primary screen (AID 1081).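 Also: binding of the protein to compounds printed on small-molecule microarray slides.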 As to conditions: higher = more signal.
Assay [8] in a line: FRG1 expression reporter modulators in myotubes – cell-based, C2C12 myotubes, firefly/Renilla luciferase, luminescence, FRG1 inhibition for FSHD, primary screen (AID 1084). As to conditions: FRG1 promoter luciferase, higher = more signal, called active from +8 up or from −8 down.
Assay [9] is described as follows: small molecules captured by biotinylated probe aFST – biochemical, small-molecule microarray, fluorescence 635/667, stem cell growth factor project, primary screen (AID 1086).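 Also: score merges 667 nm fluorescence with signal-to-noise of each printed compound spot.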 As to conditions: higher = more signal.
Assay [10] in a line: binders of probe aHhip on microarray, primary screen, stem cell growth factor project, biochemical, small-molecule microarray, fluorescence 635/667 (AID 1087).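 Also: score merges spot fluorescence at 667nm with spot signal to noise ratio.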 As to conditions: higher = more signal.

Pro-neuregulin-1, membrane-bound isoform (Homo sapiens), sequence (Q02297 whole entry, looked up, the tested form may be a part, canonical isoform): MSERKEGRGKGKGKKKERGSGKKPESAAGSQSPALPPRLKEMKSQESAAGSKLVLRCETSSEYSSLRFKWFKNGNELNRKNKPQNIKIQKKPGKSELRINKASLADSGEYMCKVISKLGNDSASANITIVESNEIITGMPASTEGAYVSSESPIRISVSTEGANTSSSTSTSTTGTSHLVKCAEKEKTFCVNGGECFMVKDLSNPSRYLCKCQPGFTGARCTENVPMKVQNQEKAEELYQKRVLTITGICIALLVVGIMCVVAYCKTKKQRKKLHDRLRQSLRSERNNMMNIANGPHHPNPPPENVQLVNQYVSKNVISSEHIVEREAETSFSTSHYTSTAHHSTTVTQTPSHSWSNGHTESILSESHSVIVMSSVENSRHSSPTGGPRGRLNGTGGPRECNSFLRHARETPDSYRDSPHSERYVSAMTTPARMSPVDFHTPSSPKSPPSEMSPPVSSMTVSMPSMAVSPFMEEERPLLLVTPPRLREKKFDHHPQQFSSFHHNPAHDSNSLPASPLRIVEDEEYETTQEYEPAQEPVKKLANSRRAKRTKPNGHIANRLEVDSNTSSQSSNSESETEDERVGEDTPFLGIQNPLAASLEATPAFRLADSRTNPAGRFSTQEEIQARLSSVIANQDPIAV
Neurogenic locus notch homolog protein 2 (Homo sapiens), sequence (Q04721 whole entry, looked up, canonical isoform): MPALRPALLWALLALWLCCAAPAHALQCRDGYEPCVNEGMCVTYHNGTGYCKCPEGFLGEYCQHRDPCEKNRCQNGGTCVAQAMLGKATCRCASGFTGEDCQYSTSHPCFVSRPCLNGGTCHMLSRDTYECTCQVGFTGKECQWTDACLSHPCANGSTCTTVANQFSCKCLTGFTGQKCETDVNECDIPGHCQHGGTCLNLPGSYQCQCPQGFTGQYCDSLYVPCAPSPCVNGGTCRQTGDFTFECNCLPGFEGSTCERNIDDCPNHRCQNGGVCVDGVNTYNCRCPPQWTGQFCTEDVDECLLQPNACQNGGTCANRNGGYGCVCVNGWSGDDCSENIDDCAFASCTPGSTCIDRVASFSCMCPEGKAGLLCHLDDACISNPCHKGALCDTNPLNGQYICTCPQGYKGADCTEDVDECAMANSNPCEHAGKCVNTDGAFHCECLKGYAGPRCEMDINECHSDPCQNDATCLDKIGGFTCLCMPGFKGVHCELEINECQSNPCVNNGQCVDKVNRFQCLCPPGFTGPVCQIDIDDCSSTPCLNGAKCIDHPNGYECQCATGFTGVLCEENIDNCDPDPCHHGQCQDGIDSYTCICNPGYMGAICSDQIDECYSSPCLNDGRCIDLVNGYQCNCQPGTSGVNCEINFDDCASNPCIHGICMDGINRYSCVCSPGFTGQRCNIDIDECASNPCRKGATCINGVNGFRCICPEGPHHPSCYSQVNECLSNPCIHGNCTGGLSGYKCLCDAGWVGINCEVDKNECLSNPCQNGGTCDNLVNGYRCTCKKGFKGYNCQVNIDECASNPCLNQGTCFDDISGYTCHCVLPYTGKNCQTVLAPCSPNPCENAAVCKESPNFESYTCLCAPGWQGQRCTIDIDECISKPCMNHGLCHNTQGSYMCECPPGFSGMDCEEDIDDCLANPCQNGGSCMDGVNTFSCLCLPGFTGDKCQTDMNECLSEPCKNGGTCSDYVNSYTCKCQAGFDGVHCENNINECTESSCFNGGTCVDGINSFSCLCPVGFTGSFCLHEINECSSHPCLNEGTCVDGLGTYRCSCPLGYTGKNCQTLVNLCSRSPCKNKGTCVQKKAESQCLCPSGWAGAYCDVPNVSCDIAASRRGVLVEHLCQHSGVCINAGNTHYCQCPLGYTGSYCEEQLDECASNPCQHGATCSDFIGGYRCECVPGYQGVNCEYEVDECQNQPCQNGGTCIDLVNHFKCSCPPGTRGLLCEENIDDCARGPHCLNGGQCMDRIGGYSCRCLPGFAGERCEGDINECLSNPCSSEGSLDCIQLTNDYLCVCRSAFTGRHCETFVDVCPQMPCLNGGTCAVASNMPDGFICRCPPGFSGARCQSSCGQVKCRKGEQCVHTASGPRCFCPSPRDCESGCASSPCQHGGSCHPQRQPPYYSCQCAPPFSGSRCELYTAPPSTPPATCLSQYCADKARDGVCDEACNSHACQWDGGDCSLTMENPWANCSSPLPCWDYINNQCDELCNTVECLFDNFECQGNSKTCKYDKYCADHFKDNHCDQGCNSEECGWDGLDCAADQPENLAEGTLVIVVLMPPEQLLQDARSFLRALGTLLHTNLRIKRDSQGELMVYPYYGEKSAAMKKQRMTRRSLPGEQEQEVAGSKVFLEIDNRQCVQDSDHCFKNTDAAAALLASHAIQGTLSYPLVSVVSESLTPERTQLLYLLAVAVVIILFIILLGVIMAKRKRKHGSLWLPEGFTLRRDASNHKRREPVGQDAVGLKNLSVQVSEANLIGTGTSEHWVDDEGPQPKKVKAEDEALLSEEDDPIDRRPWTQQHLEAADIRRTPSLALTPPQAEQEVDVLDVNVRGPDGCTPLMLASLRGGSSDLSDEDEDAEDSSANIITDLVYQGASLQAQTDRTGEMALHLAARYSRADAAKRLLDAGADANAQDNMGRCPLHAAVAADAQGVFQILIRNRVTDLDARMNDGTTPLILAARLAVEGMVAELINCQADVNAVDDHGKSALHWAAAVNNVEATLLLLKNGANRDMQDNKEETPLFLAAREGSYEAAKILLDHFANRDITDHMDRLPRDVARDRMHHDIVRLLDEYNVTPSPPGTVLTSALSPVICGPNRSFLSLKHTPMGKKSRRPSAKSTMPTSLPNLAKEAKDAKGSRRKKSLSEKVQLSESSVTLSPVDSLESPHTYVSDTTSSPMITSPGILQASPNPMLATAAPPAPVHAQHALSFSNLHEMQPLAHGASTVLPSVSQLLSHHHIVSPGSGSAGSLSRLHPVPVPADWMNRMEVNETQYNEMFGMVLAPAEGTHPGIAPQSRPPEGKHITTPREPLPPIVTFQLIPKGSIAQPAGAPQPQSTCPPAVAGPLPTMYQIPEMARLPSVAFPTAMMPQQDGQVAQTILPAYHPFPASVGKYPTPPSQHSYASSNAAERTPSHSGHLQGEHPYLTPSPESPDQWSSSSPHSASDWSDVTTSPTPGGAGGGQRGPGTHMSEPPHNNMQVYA

On to `CN1C(=O)C2C=CC(C(O)c3ccc(F)cc3)N(N3CCCCC3)C2C1=O` (stereo not given), for which the composite z-score in assay [1] amounted to 1.1; in [2], 1.72; in assay [3], 0.344; in assay [4], 0.139; in assay [5] it was 1.44; in [6] it was 1.17. The composite z-score in [7] turned out to be 1.19; in assay [9], 0.713; in assay [10], 0.0274. Further, the z-score in assay [8] is 0.532 (inactive).

As to `COC(=O)c1ccc(OC)c(/C=C\CC(CCc2ccccc2)OC(=O)c2ccncc2)c1` (stereo not given), the composite z-score was 0.233 in assay [1]; 0.767 in [2]; -0.22 in [3]; -0.293 in assay [4]; -0.714 in assay [5]; -0.0697 in assay [6]. Also, the composite z-score in assay [7] was 0.0883; in assay [9], -0.432; in [10] it was -0.146. In assay [8], the z-score was -2.63 (inactive).

Consider `CCCNC(=O)[C@@]1(Sc2ccc(C)cc2)CC(=O)N(Cc2ccccc2)[C@@H]1c1ccc(CO)cc1I`, for which the composite z-score in assay [1] was 1.33; in [2] it was -0.0477; in assay [3], -0.0917; in assay [4], -0.008; in [5] it was 0.367; in assay [6], 0.848. Besides, the composite z-score is 1.23 in assay [7], 0.692 in assay [9] and -0.0346 in assay [10]. Besides, the z-score in assay [8] was -1.9 (inactive).

Regarding `COc1ccc([Si](C)(C)[C@@H]2[C@@H](CCO)O[C@]3(C(=O)N(Cc4ccccc4)c4ccc(N5CCCCC5=O)cc43)[C@H]2C)cc1`, the composite z-score in assay [1] was -0.389; in assay [2] it was 0.942; in assay [3], 0.0026; in [4] it was 0.711; in [5], 1.06; in [6], 0.965. Also, the composite z-score in assay [7] was 1.15; in [9], 0.566; in [10] it was -0.0645. Further, in assay [8], the z-score is -4.38 (inactive).

With `COC(=O)C(CC#Cc1ccc2c(c1)[C@]1(C(=O)N2)[C@H](c2ccc(OCCO)cc2)N2[C@H](c3ccccc3)[C@H](c3ccccc3)OC(=O)[C@H]2[C@@H]1C(=O)O)C(=O)OC`, the composite z-score was determined as 0.915 in assay [1]; 0.831 in [2]; 0.102 in assay [3]; 0.727 in assay [4]; 0.85 in assay [5]; 2.03 in assay [6]. Further, the composite z-score came out at 1.26 in [7], 1.37 in assay [9] and 0.398 in assay [10]. The z-score in [8] is -0.434 (inactive).

Take `CC1CC/C=C\[C@H]2OC34C=CCN(c5ccc(Cl)cc5)C(=O)[C@H]3N(C(CO)C(C)C)C(=O)[C@]4(C)C2C(=O)O1` (stereo not given in full): the composite z-score was -0.128 in assay [1]; 1.9 in assay [2]; -0.146 in assay [3]; -0.38 in assay [4]; -0.594 in assay [5]; 1 in [6]. Also, the composite z-score in [7] was 1.47; in assay [9], -0.637; in assay [10] it was 0.0373. For the same compound, the z-score in [8] was 0.51 (inactive).

In the case of `COc1cc(NN2C(C(O)c3ccc(I)cc3)C=CC3C(=O)N(C)C(=O)C32)cc(OC)c1OC` (stereo not given), the composite z-score is 0.495 in assay [1]; -0.363 in assay [2]; -0.0207 in assay [3]; 0.0488 in [4]; 1.52 in [5]; 1.96 in assay [6]. Also, the composite z-score was 1.14 in assay [7], -0.0647 in [9] and -0.0237 in [10]. In addition, the z-score in assay [8] is 0.777 (inactive).

As for `CN(C)C(=O)[C@@]1(CCS(=O)(=O)c2ccccc2)N=C(c2ccc(OCCCO)cc2)O[C@H]1c1ccccc1CN=[N+]=[N-]`, the composite z-score in assay [1] is -0.323; in assay [2] it was 0.124; in assay [3], 0.226; in assay [4], 0.972; in assay [5] it was 1.33; in assay [6], 1.63. Further, the composite z-score in assay [7] was 1.27; in assay [9] it was 0.889; in assay [10], -0.236. The z-score in assay [8] is -1.56 (inactive).

`C#CCNS(=O)(=O)N(C)C`: the composite z-score in [1] was -0.49; in assay [2] it was 0.0943; in assay [3], -0.0291; in assay [4], 0.276; in [5], 0.707; in assay [6] it was 0.174. The composite z-score in [7] is 0.774; in [9], -0.136; in assay [10], 0.208. Besides, the z-score in assay [8] is -0.533 (inactive).

`COC(=O)C(CC#Cc1ccc2c(c1)[C@]1(C(=O)N2)[C@H](C(=O)N2CCc3cc(OC)c(OC)cc3C2)[C@H]2C(=O)O[C@H](c3ccccc3)[C@H](c3ccccc3)N2[C@@H]1c1ccc(O)cc1)C(=O)OC`: the composite z-score in assay [1] turned out to be 0.145; in assay [2] it was 0.305; in assay [3], 0.0276; in assay [4], 0.734; in assay [5], 1.32; in assay [6] it was 1.69. Moreover, the figures for the composite z-score in assay [7], in assay [9] and in [10] were 1.35, 0.288 and 0.644, respectively. Moreover, in assay [8], the z-score is 1.77 (inactive).

On to `COC(=O)[C@@]1(Cc2ccccc2)[C@H]2c3cc(C(=O)N(C)C)n(Cc4ccccn4)c3C[C@H]2CN1C(=O)c1ccccc1`, for which the composite z-score in [1] turned out to be 0.907; in assay [2], 1.6; in [3], 0.305; in assay [4], 0.76; in [5], 1.15; in assay [6], 2.33. For the same compound, the composite z-score was found to be 1.31 in assay [7], 1.27 in assay [9] and 0.0302 in assay [10]. Also, in assay [8], the z-score was 1.01 (inactive).
